Reference: PubChem BioAssay (NCATS)
Inconclusive results are not listed. Active and inactive are the calls of the source. Unless noted, calls follow the shape of the dose curve; as a rule, active = well fitted curve in either direction with a large enough effect (not every such curve was filed as active); inconclusive = small, poorly fitted or top-dose-only effect, or another doubt; inactive = flat fitted curve, though single readings scatter.

Key:
[1] = target: Lysosomal acid glucosylceramidase (Homo sapiens) (UniProt P04062); assay: Glucocerebrosidase-p2 (AID 348; in the data active = potency below about 10 µM; also: potency is read from the fitted curve at half-maximal effect); conditions: purified GBA, blue fluorogenic substrate, 40 min
Sequence of Lysosomal acid glucosylceramidase (Homo sapiens) (P04062 whole entry, looked up): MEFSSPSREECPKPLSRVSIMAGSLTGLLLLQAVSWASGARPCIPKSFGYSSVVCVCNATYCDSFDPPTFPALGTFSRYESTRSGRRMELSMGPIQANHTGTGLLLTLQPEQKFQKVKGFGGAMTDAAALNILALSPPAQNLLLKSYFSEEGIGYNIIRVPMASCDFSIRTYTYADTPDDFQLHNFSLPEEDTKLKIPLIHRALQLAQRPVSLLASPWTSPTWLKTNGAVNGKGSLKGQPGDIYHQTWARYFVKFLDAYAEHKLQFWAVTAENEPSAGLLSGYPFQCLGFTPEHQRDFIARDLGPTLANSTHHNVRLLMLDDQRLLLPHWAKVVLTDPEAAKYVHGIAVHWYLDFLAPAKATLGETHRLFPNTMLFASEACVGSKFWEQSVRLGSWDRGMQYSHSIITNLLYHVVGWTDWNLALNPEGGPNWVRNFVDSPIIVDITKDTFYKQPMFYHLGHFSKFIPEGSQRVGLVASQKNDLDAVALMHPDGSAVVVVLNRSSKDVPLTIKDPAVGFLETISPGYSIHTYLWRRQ
Outline: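 Compounds titrated from 0.6 nM upwards against 0.2 nM enzyme in pH 5.9 citric acid/KH2PO4, taurocholate, tween-20; blue fluorogenic substrate 80 uM, 40 min room temperature, stopped and read Ex 365/Em 440 for AC50.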

[2] = target: Cytochrome P450 1A2 (Homo sapiens) (UniProt P05177); assay: p450-cyp1a2 (AID 410; calls by dose curve; also: potency is read from the fitted curve at half-maximal effect); conditions: recombinant CYP1A2, luciferin-ME demethylation, luminescence; series mostly up to 57 µM
Sequence of Cytochrome P450 1A2 (Homo sapiens) (P05177 whole entry, looked up): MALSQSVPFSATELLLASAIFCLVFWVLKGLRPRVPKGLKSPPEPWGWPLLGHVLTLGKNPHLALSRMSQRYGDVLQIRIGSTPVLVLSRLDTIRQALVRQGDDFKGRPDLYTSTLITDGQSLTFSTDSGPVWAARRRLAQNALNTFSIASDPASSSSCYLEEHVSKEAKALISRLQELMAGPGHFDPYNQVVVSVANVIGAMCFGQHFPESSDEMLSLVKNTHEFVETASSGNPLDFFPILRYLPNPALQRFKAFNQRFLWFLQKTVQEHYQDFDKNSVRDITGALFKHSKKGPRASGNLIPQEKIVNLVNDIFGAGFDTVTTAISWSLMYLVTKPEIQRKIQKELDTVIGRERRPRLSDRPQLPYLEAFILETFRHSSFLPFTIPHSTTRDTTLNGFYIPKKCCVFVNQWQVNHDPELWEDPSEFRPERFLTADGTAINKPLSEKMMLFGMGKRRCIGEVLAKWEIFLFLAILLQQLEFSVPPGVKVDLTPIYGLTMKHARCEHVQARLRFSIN
Outline: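 20nM CYP1A2 with 100uM Luciferin-ME (at Km) in 100mM KPO4; compound preincubated 10 min, NADPH regeneration added, 60 min at room temperature. Luciferin quantified by luminescence after detection reagent; normalized to 57 uM furafylline.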

[3] = NFAT Signaling Pathway (AID 444); conditions: Jurkat NFAT-bla M1, carbachol, beta-lactamase ratio, 5 h; at 7.69 µM (top of the series) unless noted;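 also: carbachol stimulus at about its EC50 of 1 µM final; % is scaled to controls: 0 for no effect and ±100 for the full control effect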
Outline: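 Jurkat cells carrying an NFAT-driven β-lactamase reporter and co-transfected muscarinic M1 receptor were treated with compound plus carbachol (1 uM final, an EC50 level) for 5 h at 37 °C. CCF4 loading followed for 1 h at RT; 460/530 nm ratio gave %activity.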

[4] = Stat Signaling Pathway (AID 446); conditions: ME-180 SIE beta-lactamase reporter, IL-6 stimulated, 5 h; at 7.69 µM (top of the series) unless noted;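 also: ME-180 cervical cancer cells given 40 pM IL-6 alongside compound; SIE-controlled beta-lactamase reporter measured as 460/530 nm FRET emission ratio; % is scaled to controls: 0 for no effect and ±100 for the full control effect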
Outline: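 Screening format detects activators and inhibitors alike: ME-180 SIE-bla cells stimulated at 40 pM IL-6 for 5 hrs with compound, then dual-emission beta-lactamase read at 405 nm excitation.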

[5] = target: Glucocorticoid receptor (Homo sapiens) (UniProt P04150); assay: GR-GFP Redistribution (AID 450;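 active = compounds whose dose series gives a full or clear partial fitted curve of increased nuclear translocation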; also: potency is read from the fitted curve at half-maximal effect); conditions: U2OS GR-GFP nuclear translocation, laser cytometry, 2 h
Sequence of Glucocorticoid receptor (Homo sapiens) (P04150 whole entry, looked up, the tested form may be a part): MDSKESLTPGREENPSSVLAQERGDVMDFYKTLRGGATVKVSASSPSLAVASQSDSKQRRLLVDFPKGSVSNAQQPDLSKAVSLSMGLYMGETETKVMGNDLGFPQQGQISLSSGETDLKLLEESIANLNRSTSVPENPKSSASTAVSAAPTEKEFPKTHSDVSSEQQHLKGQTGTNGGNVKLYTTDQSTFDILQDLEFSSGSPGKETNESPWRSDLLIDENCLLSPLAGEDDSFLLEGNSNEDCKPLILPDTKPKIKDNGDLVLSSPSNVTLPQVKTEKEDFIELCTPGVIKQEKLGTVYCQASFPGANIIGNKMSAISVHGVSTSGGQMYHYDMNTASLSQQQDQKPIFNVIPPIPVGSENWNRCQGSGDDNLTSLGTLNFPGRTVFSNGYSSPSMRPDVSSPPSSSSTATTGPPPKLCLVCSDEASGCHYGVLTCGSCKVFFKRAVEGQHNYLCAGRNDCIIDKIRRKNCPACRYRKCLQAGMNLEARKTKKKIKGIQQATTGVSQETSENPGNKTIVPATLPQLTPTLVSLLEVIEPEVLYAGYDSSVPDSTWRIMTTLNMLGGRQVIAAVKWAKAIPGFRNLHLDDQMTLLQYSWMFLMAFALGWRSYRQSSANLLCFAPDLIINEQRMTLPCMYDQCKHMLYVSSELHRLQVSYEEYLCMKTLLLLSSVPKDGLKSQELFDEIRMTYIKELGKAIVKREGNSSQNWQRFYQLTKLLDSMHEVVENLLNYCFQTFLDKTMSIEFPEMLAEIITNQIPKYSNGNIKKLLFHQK

[6] = target: Glucocorticoid receptor (Homo sapiens) (UniProt P04150); assay: GR-EFC Redistribution (AID 451; calls by dose curve; also: potency is read from the fitted curve at half-maximal effect); conditions: CHO-K1 GR-EFC translocation, beta-gal luminescence, 2 h
Outline: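 CHO-K1 cells stably expressing nuclear-localized β-gal enzyme acceptor and GR fused C-terminally to the enzyme donor fragment; ligand-driven nuclear translocation restores β-gal by complementation. Compounds titrated up to 46 uM final, 2 h at 37 °C; luminescence read.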

[7] = target: Mitogen-activated protein kinase 10 (Mus musculus) (UniProt Q61831); assay: JNK3 AlphaScreen Assay (AID 530); conditions: JNK3 lysate, c-Jun phosphorylation; series mostly up to 57.1 µM;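 also: kinase came from lysate of stimulated human HepG2 cells; signal reports phosphorylation of biotinylated GST-cJun 1-79 at Ser73 with 10 µM ATP; % is scaled to controls: 0 for no effect and ±100 for the full control effect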
Outline: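 Inhibitors reduce antibody binding to phosphorylated biotin-cJun, lowering AlphaScreen luminescence. Lysates from HepG2 cells pre-activated by IL-1beta plus TNF-alpha supplied JNK3; compounds were titrated.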

[8] = target: Cytochrome P450 3A4 (Homo sapiens) (UniProt P08684); assay: qHTS Assay for Activators of Cytochrome P450 3A4 (AID 885; active = well fitted curve in the direction sought with a large enough effect; an effect the other way counts as inactive or inconclusive; also: nearly all actives have a fitted effect of over 65% in size); conditions: recombinant CYP3A4, Luciferin-PPXE luminescence, 60 min; series mostly up to 57.1 µM
Sequence of Cytochrome P450 3A4 (Homo sapiens) (P08684 whole entry, looked up): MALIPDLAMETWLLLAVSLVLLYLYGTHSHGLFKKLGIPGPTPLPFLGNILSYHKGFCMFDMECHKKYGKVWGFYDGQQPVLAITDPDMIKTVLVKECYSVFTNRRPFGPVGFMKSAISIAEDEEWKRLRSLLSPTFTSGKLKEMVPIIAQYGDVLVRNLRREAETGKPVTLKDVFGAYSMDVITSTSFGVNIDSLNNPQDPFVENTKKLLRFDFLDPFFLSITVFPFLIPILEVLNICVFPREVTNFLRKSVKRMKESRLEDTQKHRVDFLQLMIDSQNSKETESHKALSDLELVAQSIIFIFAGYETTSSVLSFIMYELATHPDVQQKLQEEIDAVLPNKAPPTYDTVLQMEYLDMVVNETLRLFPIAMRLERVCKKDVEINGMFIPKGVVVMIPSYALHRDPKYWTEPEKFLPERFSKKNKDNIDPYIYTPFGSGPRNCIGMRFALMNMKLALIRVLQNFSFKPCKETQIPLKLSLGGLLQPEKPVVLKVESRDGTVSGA
Outline: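 Steps: enzyme/substrate mix dispensed; compound added, 10 min RT; NADPH regeneration solution added, 60 min RT; luciferin detection buffer stops reaction; 20 min later luminescence measured.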

[9] = target: Cytochrome P450 2C19 (Homo sapiens) (UniProt P33261); assay: qHTS Assay for Inhibitors and Substrates of Cytochrome P450 2C19 (AID 899; active = well fitted curve in the direction sought with a large enough effect; an effect the other way counts as inactive or inconclusive; also: potency is read from the fitted curve at half-maximal effect; nearly all actives have a fitted effect of over 60% in size); conditions: recombinant CYP2C19, luciferin-H EGE luminescence; series mostly up to 57.1 µM
Sequence of Cytochrome P450 2C19 (Homo sapiens) (P33261 whole entry, looked up): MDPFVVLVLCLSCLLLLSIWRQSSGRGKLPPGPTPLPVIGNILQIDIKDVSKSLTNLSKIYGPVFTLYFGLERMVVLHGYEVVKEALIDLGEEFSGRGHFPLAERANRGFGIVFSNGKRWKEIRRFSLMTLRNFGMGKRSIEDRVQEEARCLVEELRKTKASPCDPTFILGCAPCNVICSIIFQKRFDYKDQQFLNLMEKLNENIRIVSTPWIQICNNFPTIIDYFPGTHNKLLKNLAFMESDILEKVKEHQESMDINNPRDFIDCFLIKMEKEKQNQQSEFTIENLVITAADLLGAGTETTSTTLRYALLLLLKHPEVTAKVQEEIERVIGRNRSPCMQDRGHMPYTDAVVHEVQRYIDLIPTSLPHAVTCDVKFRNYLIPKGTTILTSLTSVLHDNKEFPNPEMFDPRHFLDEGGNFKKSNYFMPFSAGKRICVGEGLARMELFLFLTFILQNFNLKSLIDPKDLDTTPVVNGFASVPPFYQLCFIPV
Outline: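 NADPH-dependent conversion of Luciferin-H EGE (10uM, at KM) by 5nM enzyme in 50mM KPO4, 60 min at 37C following 10 min compound preincubation. Stopped with luciferin detection buffer; luminescence read after 20 min.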

[10] = qHTS Assay for Lipid Storage Modulators (AID 1519; calls by dose curve); conditions: Drosophila S3 cells, BODIPY lipid droplet/cell ratio, laser cytometry, cells loaded with oleic acid; for activity change, negative = inhibition: at 57.5 µM (top of the series)
Outline: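 Cells seeded at 5,000 per well were treated with compounds over a concentration series and loaded with oleic acid (400 uM, as added). Lipid droplet fluorescence (488 nm excitation, 500-530 nm channel) was read by laser-scanning cytometry and normalized to 20 uM Triacsin C.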

[11] = target: Dual specificity protein kinase CLK4 (Homo sapiens) (UniProt Q9HAZ1); assay: qHTS Assay for Inhibitors of CDC-like Kinase 4 (Kinase-Glo Assay) (AID 1770; active = well fitted curve in the direction sought with a large enough effect; an effect the other way counts as inactive or inconclusive; also: nearly all actives have a fitted effect of over 65% in size; also: potency is read from the fitted curve at half-maximal effect); conditions: recombinant Clk4, Kinase-Glo ATP depletion luminescence; series mostly up to 66.7 µM
Sequence of Dual specificity protein kinase CLK4 (Homo sapiens) (Q9HAZ1 whole entry, looked up): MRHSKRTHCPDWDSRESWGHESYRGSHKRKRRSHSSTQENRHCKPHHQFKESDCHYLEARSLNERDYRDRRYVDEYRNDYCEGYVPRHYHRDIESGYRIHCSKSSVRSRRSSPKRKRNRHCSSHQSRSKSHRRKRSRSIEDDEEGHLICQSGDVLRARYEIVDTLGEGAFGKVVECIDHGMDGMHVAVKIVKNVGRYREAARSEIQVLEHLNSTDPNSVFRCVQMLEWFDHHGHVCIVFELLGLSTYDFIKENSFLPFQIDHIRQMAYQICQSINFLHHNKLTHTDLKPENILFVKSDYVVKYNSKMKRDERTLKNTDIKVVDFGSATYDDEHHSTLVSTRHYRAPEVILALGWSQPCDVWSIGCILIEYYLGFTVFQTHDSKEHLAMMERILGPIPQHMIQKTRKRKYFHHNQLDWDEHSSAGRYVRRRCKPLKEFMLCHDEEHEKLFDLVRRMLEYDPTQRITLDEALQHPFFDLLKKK
Outline: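 Clk4 25 nM, RS peptide 100 uM, ATP 1 uM, pH 7.5 Tris, 10 mM MgCl2, 2.5 mM DTT; 4.5 h RT; ATP depletion read by Kinase-Glo luminescence.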

[12] = target: Ubiquitin carboxyl-terminal hydrolase 1 (Homo sapiens) (UniProt O94782); assay: Inhibitors of USP1/UAF1: Pilot qHTS (AID 504865; active = well fitted curve in the direction sought with a large enough effect; an effect the other way counts as inactive or inconclusive;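 also: rhodamine fluorescence freed from ubiquitin-rhodamine substrate followed over time; top concentration of the series differs between compounds; % is scaled to controls: 0 for no effect and ±100 for the full control effect; nearly all actives have a fitted effect of over 35% in size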); conditions: purified USP1/UAF1, Ub-rhodamine cleavage fluorescence; series mostly up to 54.9 µM
Sequence of Ubiquitin carboxyl-terminal hydrolase 1 (Homo sapiens) (O94782 whole entry, looked up): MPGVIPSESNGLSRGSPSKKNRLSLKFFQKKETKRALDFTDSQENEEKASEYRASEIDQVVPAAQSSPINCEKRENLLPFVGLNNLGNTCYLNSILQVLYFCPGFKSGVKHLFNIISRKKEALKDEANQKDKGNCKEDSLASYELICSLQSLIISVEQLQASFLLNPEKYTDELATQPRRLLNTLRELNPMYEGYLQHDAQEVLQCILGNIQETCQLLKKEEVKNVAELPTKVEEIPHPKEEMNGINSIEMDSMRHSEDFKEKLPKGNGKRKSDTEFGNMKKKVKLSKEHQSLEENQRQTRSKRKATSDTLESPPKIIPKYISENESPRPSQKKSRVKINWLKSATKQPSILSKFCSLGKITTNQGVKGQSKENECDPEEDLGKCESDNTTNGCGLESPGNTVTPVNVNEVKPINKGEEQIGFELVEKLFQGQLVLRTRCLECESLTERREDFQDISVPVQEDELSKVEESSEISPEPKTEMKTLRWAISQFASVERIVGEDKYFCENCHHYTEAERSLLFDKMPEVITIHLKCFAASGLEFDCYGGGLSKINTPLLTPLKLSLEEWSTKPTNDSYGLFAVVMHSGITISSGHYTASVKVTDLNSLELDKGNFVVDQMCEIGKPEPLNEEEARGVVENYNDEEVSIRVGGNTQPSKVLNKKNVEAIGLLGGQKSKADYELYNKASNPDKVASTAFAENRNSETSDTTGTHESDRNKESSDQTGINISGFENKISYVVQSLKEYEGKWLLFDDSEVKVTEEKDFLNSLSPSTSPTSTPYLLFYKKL
Outline: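 Enzyme-free wells gave the negative control, while test wells held 1nM USP1/UAF1 preincubated with compound for 15 min at room temperature. Ub-Rho at 150nM final started the reaction, and fluorescence at 480/540 nm was recorded kinetically.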

[13] = AP1 Signaling Pathway (AID 357); conditions: ME-180 (cervical carcinoma) AP-1-bla reporter, EGF-induced, beta-lactamase ratio, 5 h; at 7.69 µM (top of the series) unless noted;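 also: ME-180 reporter cells stimulated with EGF at its EC50 level; % is scaled to controls: 0 for no effect and ±100 for the full control effect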
Outline: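 Beta-lactamase reporter under AP-1 response element, ME-180 background. Stimulus: EC50 EGF. Compound exposure 5 h, 37 °C. Detection: CCF4, 2.5 h RT, 460/530 nm. Values: AC50 from titration.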

[14] = target: 3',5'-cyclic-AMP phosphodiesterase 4B (Homo sapiens) (UniProt Q07343); assay: qHTS Assay for Inhibitors of PDE-IV (AID 607; active = well fitted activation curve with a large enough effect in the main read-out, with a control signal flat, not every such curve was filed as active; also: % of control where 0% means no effect); conditions: HEK293 ACTOne CNG channel cells, membrane potential fluorescence; series mostly up to 22.9 µM
Sequence of 3',5'-cyclic-AMP phosphodiesterase 4B (Homo sapiens) (Q07343 whole entry, looked up): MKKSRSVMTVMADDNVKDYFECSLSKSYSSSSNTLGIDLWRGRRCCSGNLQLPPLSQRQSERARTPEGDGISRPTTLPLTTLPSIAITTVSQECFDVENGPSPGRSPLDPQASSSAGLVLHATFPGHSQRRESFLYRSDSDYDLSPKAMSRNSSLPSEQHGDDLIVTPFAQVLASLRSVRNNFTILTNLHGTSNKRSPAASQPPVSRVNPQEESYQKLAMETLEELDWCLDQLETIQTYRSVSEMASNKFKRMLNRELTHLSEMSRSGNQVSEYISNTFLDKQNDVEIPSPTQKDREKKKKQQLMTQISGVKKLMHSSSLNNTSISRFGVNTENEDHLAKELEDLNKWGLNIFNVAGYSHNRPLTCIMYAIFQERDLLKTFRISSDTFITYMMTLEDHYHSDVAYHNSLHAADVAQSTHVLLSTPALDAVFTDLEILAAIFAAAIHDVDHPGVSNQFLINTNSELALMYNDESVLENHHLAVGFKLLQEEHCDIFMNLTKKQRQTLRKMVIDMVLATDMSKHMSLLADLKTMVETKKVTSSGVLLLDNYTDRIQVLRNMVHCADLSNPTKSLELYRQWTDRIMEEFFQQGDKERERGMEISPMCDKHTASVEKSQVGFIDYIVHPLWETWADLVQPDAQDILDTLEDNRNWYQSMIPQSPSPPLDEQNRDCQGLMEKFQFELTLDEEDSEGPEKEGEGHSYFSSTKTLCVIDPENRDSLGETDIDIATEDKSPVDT
Outline: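 The readout is membrane depolarisation from a cAMP-sensing CNG channel, detected with a potential dye at ex 535/em 590. Cells were HEK293-derived (endogenous PDE-IV) at 1000 cells/well, titrated up to 22.9 uM final.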

[15] = target: Dual specificity protein kinase CLK4 (Homo sapiens) (UniProt Q9HAZ1); assay: qHTS Assay for Inhibitors of CDC-like Kinase 4 (ADP-FP Assay) (AID 1795; active = well fitted curve in the direction sought with a large enough effect; an effect the other way counts as inactive or inconclusive;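 also: recombinant human CLK4 phosphorylating RS repeat peptide at 1 µM ATP; % is scaled to controls: 0 for no effect and ±100 for the full control effect; nearly all actives have a fitted effect of over 60% in size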); conditions: Transcreener ADP fluorescence polarization; series mostly up to 50 µM
Outline: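 Kinase activity was followed as ADP output, converted from fluorescence polarization with a calibration curve. Reactions ran one hour at low ATP (1 uM) with RS peptide substrate.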

[16] = target: Dual specificity protein kinase CLK4 (Homo sapiens) (UniProt Q9HAZ1); assay: qHTS Assay for Inhibitors of CDC-like Kinase 4 (ADP-Glo Assay) (AID 1771; active = well fitted curve in the direction sought with a large enough effect; an effect the other way counts as inactive or inconclusive; also: nearly all actives have a fitted effect of over 70% in size; also: potency is read from the fitted curve at half-maximal effect); conditions: recombinant CLK4, ADP-Glo luminescence; series mostly up to 80 µM
Outline: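 25 nM Clk4 with 100 uM RS repeat peptide and 1 uM ATP (final) in buffer with 2 mM MgCl2, 0.5 mM EGTA, 2.5 mM DTT, 0.01% Triton X-100; 1 h at room temperature; ADP-Glo luminescence for ADP formed.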

[17] = measured here: cell count channel max response
[18] = measured here: lipid channel max response

COc1ccccc1-c1ccc2ncnc(Nc3ccccc3)c2c1
active: Potency [2] 2.51 µM | Potency [9] 5.01 µM | Potency [11] 15.8 µM
-15.8%: max response [10, 17]
inactive: Potency [1] > 11.4 µM | activity change, negative = inhibition [3] 10.9% | activity, negative = inhibition [4] 9.56% | Potency [5] > 46 µM | Potency [6] > 46 µM | Potency [7] | Potency [8] | activity change, negative = inhibition [10] -15.1% | Potency [12]
-29%: max response [10, 18]

CN1CCN(c2ncc3nc(-c4cccc(C#N)c4)c(=O)n(C)c3n2)CC1
inactive: Potency [1] > 11.4 µM | activity change, negative = inhibition [13] 0.861% | activity change, negative = inhibition [3] 13.1% | activity, negative = inhibition [4] -0.0628% | Potency [5] > 9.22 µM | Potency [6] > 46 µM | Potency [7] | Potency [14] | activity change, negative = inhibition [10] 1.68% | Potency [11] | Potency [15] | Potency [12]
active: Potency [2] 12.6 µM
0.284%: max response [10, 18]
0.187%: max response [10, 17]

COc1ccc(-c2nc3cnc(N4CCN(C)CC4)nc3n(C3CC3)c2=O)cc1
3.44%: max response [10, 18]
active: Potency [2] 20 µM
inactive: Potency [1] > 11.4 µM | activity change, negative = inhibition [13] -5.97% | activity change, negative = inhibition [3] -2.54% | activity, negative = inhibition [4] -7.93% | Potency [5] > 9.22 µM | Potency [6] > 46 µM | Potency [7] | Potency [14] | activity change, negative = inhibition [10] 2.69% | Potency [11] | Potency [16] | Potency [12]
2.3%: max response [10, 17]

Clc1ccccc1-c1ccc2ncnc(NC3CCNCC3)c2c1
1.92%: max response [10, 18]
inactive: Potency [1] > 11.4 µM | activity change, negative = inhibition [3] -8.44% | activity, negative = inhibition [4] -0.786% | Potency [6] > 46 µM | Potency [7] | Potency [14] | activity change, negative = inhibition [10] 1.65%
0.483%: max response [10, 17]
active: Potency [2] 15.8 µM | Potency [9] 3.98 µM | Potency [11] 25.1 µM | Potency [16] 22.4 µM

O=c1cnc2cnc(N3CCNCC3)nc2n1C1CC1
7.84%: max response [10, 18]
inactive: Potency [1] > 11.4 µM | activity change, negative = inhibition [13] -8.15% | activity change, negative = inhibition [3] -1.86% | activity, negative = inhibition [4] -7.26% | Potency [5] > 9.22 µM | Potency [6] > 46 µM | Potency [7] | Potency [14] | activity change, negative = inhibition [10] 0.852% | Potency [11] | Potency [16] | Potency [12]
9.12%: max response [10, 17]

COCCn1c(=O)c(-c2cccc(C#N)c2)nc2cnc(N3CCN(C)CC3)nc21
22.5%: max response [10, 18]
18.2%: max response [10, 17]
active: Potency [2] 15.8 µM
inactive: Potency [1] > 11.4 µM | activity change, negative = inhibition [13] -14.7% | activity change, negative = inhibition [3] 0.13% | activity, negative = inhibition [4] -4.72% | Potency [5] > 9.22 µM | Potency [6] > 46 µM | Potency [7] | Potency [14] | activity change, negative = inhibition [10] 6.64% | Potency [11] | Potency [15] | Potency [12]
